Pol kappa inh: qHTS for Inhibitors of Polymerase Kappa; DNA polymerase kappa (Homo sapiens), Q9UBT6; purified Pol kappa, fluorescent DNA synthesis assay, 10 min; Potency, µM (top dose mostly 107 µM), actives largely listed as inhibitors; 400,000 compounds, 0.53% hits; AID 588579, 2011
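Fluorescent qHTS in 1536-well format: enzyme (10 nM) and compound sat 15 min at room temperature before 50 nM substrate (final) was added. Signal taken at 0 and 10 min; no-enzyme buffer wells were negative controls.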
Pol beta inh: qHTS Assay for Inhibitors of DNA Polymerase Beta. Potency, µM (titrated, usually from 114 µM), most hits filed as inhibitors. P06746. Pol beta primer extension/strand displacement, fluorescence kinetic. 340,000 compounds, 1.3% hits
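Preincubation: enzyme (10 nM) with compound, 15 min, RT. Reaction: substrate added to 50 nM final. Reads: 0 and 10 min. Analysis: normalized, Hill fit.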
POLH inh: qHTS for Inhibitors of Polymerase Eta. recombinant Pol eta, fluorescent DNA replication assay. Potency, µM (highest dose often 114 µM), usual class: inhibitors. AID 588591, 2011. 390,000 compounds, 1.2% hits. DNA polymerase eta (Homo sapiens), Q9Y253
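Pol eta (10 nM) was preincubated with compounds for 15 min at room temperature, after which fluorescent replication substrate (50 nM final) was added to start the reaction. Fluorescence was read kinetically at 0 and 10 min.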
GLS inh: qHTS for Inhibitors of Glutaminase (GLS); GLS enzymatic activity, qHTS titration; Potency, µM (highest dose often 45.5 µM), most hits filed as inhibitors; 410,000 compounds, 0.21% hits
Target sequence (O94925 whole entry, looked up): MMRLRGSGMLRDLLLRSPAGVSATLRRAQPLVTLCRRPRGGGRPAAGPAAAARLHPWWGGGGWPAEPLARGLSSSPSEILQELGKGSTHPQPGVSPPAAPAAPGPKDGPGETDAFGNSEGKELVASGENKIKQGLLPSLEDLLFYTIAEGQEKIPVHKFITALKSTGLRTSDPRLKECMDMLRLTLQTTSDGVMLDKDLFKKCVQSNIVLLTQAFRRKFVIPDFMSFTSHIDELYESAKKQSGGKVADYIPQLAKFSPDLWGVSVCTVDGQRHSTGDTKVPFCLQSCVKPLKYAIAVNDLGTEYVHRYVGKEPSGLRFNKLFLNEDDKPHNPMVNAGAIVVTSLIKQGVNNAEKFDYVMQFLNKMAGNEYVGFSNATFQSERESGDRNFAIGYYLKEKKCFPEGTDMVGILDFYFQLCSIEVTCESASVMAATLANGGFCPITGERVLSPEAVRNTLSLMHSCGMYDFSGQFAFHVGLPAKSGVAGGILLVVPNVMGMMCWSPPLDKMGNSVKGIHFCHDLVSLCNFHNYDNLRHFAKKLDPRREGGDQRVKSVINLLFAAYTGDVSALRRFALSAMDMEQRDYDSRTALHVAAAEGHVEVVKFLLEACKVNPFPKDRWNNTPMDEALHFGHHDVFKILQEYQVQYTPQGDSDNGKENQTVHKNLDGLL
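Two-point fluorescence kinetic (t0, 30 min RT) for hKGA; glutamate detected via glutamate oxidase–HRP–Amplex Red. Substrate: 1 mM L-glutamine solution; buffer 45 mM KH2PO4, pH 8.2.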
APEX1 inh: qHTS Assay for Inhibitors of the Human Apurinic/apyrimidinic Endonuclease 1 (APE1); DNA repair nuclease/redox regulator APEX1 (Homo sapiens), P27695; recombinant APE1, TAMRA/BHQ-2 abasic DNA cleavage fluorescence; Potency, µM (titrated, usually from 65.8 µM), actives largely listed as inhibitors; 350,000 compounds, 0.35% hits; AID 2517, 2012; also: nearly all actives have a fitted effect of over 55% in size
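Measures dequenching upon AP-site incision of a 5'-TAMRA/3'-BHQ-2 THF-containing duplex, 50 nM; human APE1 0.75 nM after 15 min room-temperature exposure to compound; kinetic three-point read at one-minute spacing.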
POLI inh: qHTS for Inhibitors of Polymerase Iota; DNA polymerase iota (Homo sapiens), Q9UNA4; Pol iota fluorescent replication assay, 10 min; Potency, µM (top dose mostly 115 µM), usual class: inhibitors; 390,000 compounds, 1% hits
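Fluorescent replication assay read twice, at 0 min and 10 min after adding 50 nM (final) substrate. Enzyme (10 nM) and compounds were first incubated 15 min at room temperature; enzyme-free buffer wells were negative controls.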
Numbers stand for hits; – = inactive; ? = inconclusive; · = no result given; [ ] = remark or other dose. The list is not random: actives were taken first. Their share in the collection is about 2.4%. Calls follow the shape of the dose curve; as a rule, active = well fitted curve in the direction sought with a large enough effect; inconclusive = small, poorly fitted or top-dose-only effect, or another doubt; inactive = no such curve, though single readings can be large; an effect the other way counts as inactive or inconclusive.

SMILES | Pol kappa inh | Pol beta inh | POLH inh | GLS inh | APEX1 inh | POLI inh
O=C(CSc1nc2nc(-c3cccs3)cc(C(F)(F)F)c2c(=O)[nH]1)C(F)(F)F | – | 79µM | – | – | – | –
COc1ccccc1NC(=O)C1=C(C)Nc2c(C(=O)Nc3ccc(F)cc3)cnn2C1c1cccc([N+](=O)[O-])c1 (stereo unspecified) | – | – | – | – | · | –
NC(=NCc1ccc2c(c1)OCO2)NC(=O)c1ccccc1 | – | – | 79µM | – | – | –
Cc1nnc(SCc2c(Cl)cccc2Cl)s1 | – | – | – | – | – | –
CCCC[n+]1c(C)ccc2ccccc21 | – | · | · | · | · | –
CSC1=NSC2=NC(=O)/C(=C\c3ccc(OC(=O)c4ccco4)cc3)C(=N)N12 | – | – | ? | – | – | ?
COc1ccc(C2=NOC3(CC(=O)N(c4ccc5ccccc5c4)C3=O)C2)c(OC)c1 (stereo unspecified) | – | 50µM | – | – | ? | ?
NC(=O)c1ccccc1NS(=O)(=O)c1ccccc1 | – | – | – | · | – | –
CCc1nnc(N/N=C/c2c(C)[nH]c3ccccc23)n1N | – | – | – | ? | – | ?
CC(C)n1c(SCC(=O)Nc2nncs2)nnc1-c1ccco1 | 79µM | 20µM | 7.9µM | – | 13µM | 16µM
Cc1ccc(CSCC(=O)N(C)CC(=O)Nc2ccc(Br)cc2C)cc1 | – | · | – | – | – | –
O=C(CN1C(=O)c2ccccc2C1=O)NCC(=O)OCC(=O)c1cccc([N+](=O)[O-])c1 | – | – | – | – | – | –
NS(=O)(=O)c1ccc(N/N=C/c2ccc(O)cc2O)c([N+](=O)[O-])c1 | ? | 25.1µM | ? | – | – | 50.1µM
Cc1cccc(C)c1N1CCN(C(c2ccnc3ccccc23)c2nnnn2-c2ccc3c(c2)OCCO3)CC1 (stereo unspecified) | · | · | · | – | · | ·
CC(C(=O)Nc1cc(Cl)cc(Cl)c1)N1CCCC1 (stereo unspecified) | – | – | – | – | – | –
O=C(O)C1CSC(c2ccncc2)N1 (stereo unspecified) | – | – | – | – | – | –
O=C(N/N=C/c1ccc(Cl)c([N+](=O)[O-])c1)c1ccc2nc[nH]c2c1 | – | 40µM | ? | – | – | –
Cc1cc(C(F)(F)F)nn1CC(=O)NCc1cccs1 | – | – | – | – | – | –
O=C(NCCc1ccccc1)C1CC(=O)N(C2CCCCCC2)C1 (stereo unspecified) | – | – | – | – | – | 79.4µM
Cc1ccc(CCNC(=O)C2CCC(=O)N(Cc3cccc(F)c3)C2)cc1 (stereo unspecified) | – | – | – | – | – | –
COc1cccc(NC(=O)COC(=O)c2ccc(S(=O)(=O)NCc3ccco3)cc2)c1 | ? | ? | 8.91µM | – | ? | ?
COC(=O)CCC(=O)OC1(C)C(=O)C2=CN(C3CC3)C(c3ccc(OC)cc3)=CC2=C(Br)C1=O (stereo unspecified) | – | · | 79µM | – | –[12.4 µM] | ?
Cc1sc(NC(=O)CSc2nc(O)cc(=O)[nH]2)nc1-c1ccccc1 | – | – | – | – | – | ?
Cc1[nH]n(-c2ncc(-c3ccc(Cl)cc3)s2)c(=O)c1C(c1ccc(Cl)cc1)C(C#N)C#N (stereo unspecified) | ? | 18µM | 32µM | – | – | –
CO/N=C(/C(=O)N[C@@H]1C(=O)N2C(C(=O)O)=C(CSc3cnns3)CS[C@H]12)c1csc(N)n1 | –[19.4 µM] | · | · | 32µM | · | ·
SMILES | Pol kappa inh | Pol beta inh | POLH inh | GLS inh | APEX1 inh | POLI inh
O=c1[nH]c(=O)n(Cc2ccccc2)c2nc(-c3ccc(C(F)(F)F)cc3)n(CCO)c12 | – | ? | – | – | – | –
CC(NC(=O)c1cnc2ccccc2n1)c1ccccc1 (stereo unspecified) | – | – | – | – | – | –
CCOc1ccccc1NC(=O)CSc1nc2nc(-c3cccs3)cc(C(F)(F)F)c2c(=O)[nH]1 | – | ? | 79µM | – | – | ?
O=C(Nc1nc(-c2ccccn2)cs1)C1CC(=O)N(c2ccc3c(c2)OCCO3)C1 (stereo unspecified) | ? | 13µM | ? | – | – | 20µM
COc1cc2ccccc2cc1C(=O)OCC(=O)Nc1ccc(Br)cc1 | 89µM | · | · | · | · | ·
CN(C)[C@H]1C(=O)C(C(=O)NCN2CCCC2)=C(O)[C@]2(O)C(=O)C3=C(O)c4c(O)cccc4[C@](C)(O)[C@H]3C[C@H]12 | 3.77µM | · | · | ? | · | ·
COc1ccc(OC)c(NC(=O)c2nnn(CC(=O)Nc3ccc4c(c3)OCO4)c2N)c1 | – | ? | 16µM | – | – | –
CCOc1ccc(NC(=O)CN2CCCN(Cc3cc(C)ccc3C)S2(=O)=O)cc1 | ? | – | – | – | · | 89.1µM
O=C(CN1CCOCC1)NNC(=S)Nc1ccc(Cl)cc1 | – | – | – | – | – | –
CCOC(=O)C1C(=O)NCC2CCCC21 (stereo unspecified) | – | – | – | – | – | –
S=C(NCCc1ccccc1)NCC(c1ccco1)N1CCCCC1 (stereo unspecified) | – | – | – | – | – | –
S=c1nc(-c2ccc(Cl)cc2)[nH][nH]1 | – | – | – | – | – | –
COc1ccc(C(=O)Nc2nnc(CC(=O)N/N=C/c3ccc(O)cc3O)s2)cc1 | · | 5µM | · | · | – | ·
O=C1c2c(O)cc(O)cc2O[C@H](c2ccc(O)c(O)c2)C1O (stereo partly specified) | 1.34µM | · | · | · | ? | ·
CCOC(=O)C1CCN(c2ncnc3c2cnn3-c2ccc(OC)cc2)CC1 | – | 50µM | – | – | – | –
C#CCOCCOCCOCCNc1nc(N2CCN(C(=O)[C@H]([C@@H](C)CC)n3cc([C@@H](N)CC(C)C)nn3)CC2)nc(N2CCN(C(=O)[C@H](CCCCN)n3cc([C@@H](N)CC(C)C)nn3)CC2)n1 | – | – | – | – | – | 14µM
C#CCOCCOCCOCCNc1nc(N2CCN(C(=O)CCCCCCCCCCNC(=O)[C@H]([C@@H](C)CC)n3cc(CCCCN=C(N)N)nn3)CC2)nc(N2CCN(C(=O)CCCCCCCCCCNC(=O)[C@H](CCCCN)n3cc(C)nn3)CC2)n1 | – | · | ? | 15.8µM | ? | ?
C[n+]1c(/C=C/c2ccc(F)cc2)ccc2ccccc21 | – | · | · | · | · | –
CCN1CCC(N2CCN(c3ccccc3OC)CC2)CC1 | – | – | – | – | – | –
Cn1nnnc1SCC(=O)N1N=C(c2ccc(Cl)cc2)CC1c1ccco1 (stereo unspecified) | – | · | – | – | – | –
O=C(Nc1ccc(-c2nc3ncccc3o2)cc1)c1ccco1 | ? | 35µM | ? | ? | ? | ?
C[C@H](CO)N1C[C@H](C)[C@@H](CN(C)S(=O)(=O)c2ccc(F)cc2)Oc2c(NS(=O)(=O)c3ccccc3)cccc2C1=O | – | · | – | – | – | –
O=C1NC(=O)/C(=C\c2ccc(Sc3ccc(Cl)cc3)o2)N1 | – | 35.5µM | ? | – | – | ?
CC(C)C(=O)Nc1cccc(NC(=O)c2cccc(Br)c2)c1 | – | – | – | – | – | –

Compound activity deposited in PubChem by National Center for Advancing Translational Sciences (NCATS).
